From PubChem BioAssay (NCI)
Compounds without any hit were thinned out: in the full panel of roughly 79,000, 15% have a hit. Values without a mark were called inactive. Active and inactive are the calls of the source. Cut-off read from the data, not from the text of the source: active = growth inhibition above about 70%; inactive = the rest.

Assay: NCI Yeast Anticancer Drug Screen. Data for the cln2 rad14 strain (AID 165);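 note: 0% = growth equal to vehicle treated cultures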
Details: S. cerevisiae cln2 rad14 strain, at 50.0 µM (retest, dose inferred, filed as 5.0), stronger effect = higher value
Procedure, shortened: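 cln2 rad14 yeast strain; compound exposure; growth inhibition read vs vehicle controls.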
With `CCCCCCCCCCCCCCCC1=NCCN1C` the growth inhibition was 98% (active). Compound `C=CCNC(=O)c1ccccc1C(=O)O` has a growth inhibition of 18%. In the case of `O=C(Nc1ccc(Cl)cc1Cl)OC(Cn1cncn1)c1ccc(Cl)cc1Cl` (stereo not given), the growth inhibition is reported as 66%. For `CC1=C(C)CC2C(=O)C(C(O)CC(C)C)=CC(=O)C2C1` (stereo not given), the growth inhibition was 86% (active). In the case of `BrCc1ccccc1C[P+](c1ccccc1)(c1ccccc1)c1ccccc1`, the growth inhibition is reported as 97% (active). With `Cc1cn(C(C#N)=C(C#N)C#N)c2ccccc12` the growth inhibition was 26%. For `O=C1OCCCOC(=O)c2cc(ccc2O)OCC#CC#CCOc2ccc(O)c1c2`, the growth inhibition was -4%. For `O=[N+]([O-])c1cc2ccc(O)cc2c2ccccc12`, the growth inhibition was 60%. For `COc1cc2c(oc(=O)c3cc(C)cc(OC)c32)c2c(C3OC(C)C(O)C(C)(O)C3O)ccc(O)c12` (stereo not given), the growth inhibition was 94% (active). With `Oc1c(Cl)cc(Cl)c(Cc2c(Cl)cc(Cl)c(O)c2Cl)c1Cl` the growth inhibition was 97% (active). For `N#CI1OC(C(F)(F)F)(C(F)(F)F)c2ccccc21`, the growth inhibition was 99% (active). With `c1ccc2c(c1)[nH]c1c[n+]3c(c[n+]12)[nH]c1ccccc13` the growth inhibition was 29%. In the case of `CC1Cc2cc(O)c(O)cc2-c2cc(O)c(O)cc2CC1C` (stereo not given), the growth inhibition is reported as 85% (active). For `COc1ccc(C2c3cc4c(cc3OC(C)(O)C2C)OCO4)cc1` (stereo not given), the growth inhibition was 84% (active). For `Cc1ccc(C2(O)CC(c3ccc([N+](=O)[O-])o3)=NN2C(=O)COc2ccc(Cl)cc2)cc1` (stereo not given), the growth inhibition was 11%. `CCO[Si](CC)(OCC)OCC` showed a growth inhibition of 3%. `C/C=C(/CCC1NCCC2c3ccccc3NC12)[Si](C)(C)C` (stereo not given) gave a growth inhibition of 0%. In the case of `O=C(CBr)N1c2ccccc2Sc2ccc3ccccc3c21`, the growth inhibition is reported as 99% (active). In the case of `CC(C)(C)CC(C)(C)N[P+](NC(C)(C)CC(C)(C)C)(NC(C)(C)CC(C)(C)C)NC(C)(C)CC(C)(C)C`, the growth inhibition is reported as 99% (active). In the case of `COc1ccc(/C=C/c2ccnnc2)c(OC)c1OC`, the growth inhibition is reported as 39%. `O=Cc1cc(-c2ccccc2)n(-c2ccccc2)c1-c1ccccc1` showed a growth inhibition of 27%. `CC(=O)Oc1ccc(/C=C/c2ccncc2)cc1` gave a growth inhibition of -32%. For `OC(c1ccccc1)(c1ccccc1)c1ccc[cH-]1.OC(c1ccccc1)(c1ccccc1)c1ccc[cH-]1.[Fe+2]`, the growth inhibition was -15%. For `O=C1C=CC(=O)N1c1ccc(Cl)cc1Br`, the growth inhibition was 100% (active). With `Cc1c(N)nc(C2CC(=O)N2CC(N)C(N)=O)nc1C(=O)NC(C(=O)NC(C)C(O)C(C)C(=O)NC(C(=O)NCCc1nc(-c2nc(C(=O)NCCNCC(C)O)cs2)cs1)C(C)O)C(OC1OC(CO)C(O)C(O)C1OC1OC(CO)C(O)C(OC(N)=O)C1O)c1cnc[nH]1` (stereo not given) the growth inhibition was 92% (active). For `CNC(=S)/N=c1/sc([N+](=O)[O-])c(C)n1C`, the growth inhibition was -14%. Compound `O=c1c2ccccc2ncn1Cc1ccccc1[N+](=O)[O-]` has a growth inhibition of -17%. For `Cc1nn(C(=O)c2ccncc2)c(C)c1N=Nc1ccccc1[N+](=O)[O-]`, the growth inhibition was 6%. In the case of `CCC[CH2][Ge]([CH2]CCC)([CH2]CCC)[O]C(=O)C(OC(C)=O)c1ccccc1` (stereo not given), the growth inhibition is reported as 55%. With `Nc1ccc2c(c1)[nH]c(=O)c1cc(Cl)c(Cl)cc12` the growth inhibition was 77% (active). Work on `CCCCCCCCCCCCSC1=C(N)C(=O)c2ccccc2C1=O` yielded a growth inhibition of 0%. In the case of `CCC(C)(C)c1ccc(OCCO)c([N+](=O)[O-])c1`, the growth inhibition is reported as 64%. Compound `C/C(=N/O)c1cccc(C(F)(F)F)c1` has a growth inhibition of -84%. `CCCCCCN(S(=O)(=O)c1ccc([N+](=O)[O-])cc1)S(=O)(=O)c1ccc([N+](=O)[O-])cc1` showed a growth inhibition of 55%. With `N#CC1=C(N)OC(c2ccccc2)=C(C#N)C1c1ccccc1[N+](=O)[O-]` (stereo not given) the growth inhibition was 5%. With `COC1CCCCC1C(=O)C(C#N)C1CCCCC1C1CCCCC1` (stereo not given) the growth inhibition was 0%. With `COCCOC1=C(Cl)C(=O)c2c(O)ccc(O)c2C1=O` the growth inhibition was 99% (active). With `NC(CSSCC(N)C(=O)Nc1ccc2ccccc2c1)C(=O)Nc1ccc2ccccc2c1` (stereo not given) the growth inhibition was 99% (active). `CSc1c(S(C)=O)c2ccccc2n1C` (stereo not given) showed a growth inhibition of 17%. `CCCCCCCCCCCCCCCCNCCCCCCCC(=O)O` showed a growth inhibition of 26%.

Same assay, conditions: S. cerevisiae cln2 rad14 strain, at 50.0 µM, stronger effect = higher value
In the case of `CCCCCCCCCCCCCCCC1=NCCN1C`, the growth inhibition is reported as 96.5% (active). `C=CCNC(=O)c1ccccc1C(=O)O` gave a growth inhibition of 23.6%. In the case of `O=C(Nc1ccc(Cl)cc1Cl)OC(Cn1cncn1)c1ccc(Cl)cc1Cl` (stereo not given), the growth inhibition is reported as 88.7% (active). With `CC1=C(C)CC2C(=O)C(C(O)CC(C)C)=CC(=O)C2C1` (stereo not given) the growth inhibition was 95.5% (active). For `BrCc1ccccc1C[P+](c1ccccc1)(c1ccccc1)c1ccccc1`, the growth inhibition was 82.3% (active). In the case of `Cc1cn(C(C#N)=C(C#N)C#N)c2ccccc12`, the growth inhibition is reported as -37.4%. `O=C1OCCCOC(=O)c2cc(ccc2O)OCC#CC#CCOc2ccc(O)c1c2` gave a growth inhibition of 38.6%. In the case of `O=[N+]([O-])c1cc2ccc(O)cc2c2ccccc12`, the growth inhibition is reported as 95.2% (active). For `COc1cc2c(oc(=O)c3cc(C)cc(OC)c32)c2c(C3OC(C)C(O)C(C)(O)C3O)ccc(O)c12` (stereo not given), the growth inhibition was 90% (active). In the case of `Oc1c(Cl)cc(Cl)c(Cc2c(Cl)cc(Cl)c(O)c2Cl)c1Cl`, the growth inhibition is reported as 19.5%. For `N#CI1OC(C(F)(F)F)(C(F)(F)F)c2ccccc21`, the growth inhibition was 88.6% (active). For `c1ccc2c(c1)[nH]c1c[n+]3c(c[n+]12)[nH]c1ccccc13`, the growth inhibition was 45.2%. For `CC1Cc2cc(O)c(O)cc2-c2cc(O)c(O)cc2CC1C` (stereo not given), the growth inhibition was 83.4% (active). For `COc1ccc(C2c3cc4c(cc3OC(C)(O)C2C)OCO4)cc1` (stereo not given), the growth inhibition was 97.5% (active). In the case of `Cc1ccc(C2(O)CC(c3ccc([N+](=O)[O-])o3)=NN2C(=O)COc2ccc(Cl)cc2)cc1` (stereo not given), the growth inhibition is reported as 70.3% (active). In the case of `CCO[Si](CC)(OCC)OCC`, the growth inhibition is reported as 81.1% (active). For `C/C=C(/CCC1NCCC2c3ccccc3NC12)[Si](C)(C)C` (stereo not given), the growth inhibition was 0.15%. For `O=C(CBr)N1c2ccccc2Sc2ccc3ccccc3c21`, the growth inhibition was 90% (active). For `CC(C)(C)CC(C)(C)N[P+](NC(C)(C)CC(C)(C)C)(NC(C)(C)CC(C)(C)C)NC(C)(C)CC(C)(C)C`, the growth inhibition was 90.7% (active). `COc1ccc(/C=C/c2ccnnc2)c(OC)c1OC` showed a growth inhibition of 52.8%. With `O=Cc1cc(-c2ccccc2)n(-c2ccccc2)c1-c1ccccc1` the growth inhibition was 0%. With `CC(=O)Oc1ccc(/C=C/c2ccncc2)cc1` the growth inhibition was 50.1%. `OC(c1ccccc1)(c1ccccc1)c1ccc[cH-]1.OC(c1ccccc1)(c1ccccc1)c1ccc[cH-]1.[Fe+2]` gave a growth inhibition of -13.6%. For `O=C1C=CC(=O)N1c1ccc(Cl)cc1Br`, the growth inhibition was 92.4% (active). For `Cc1c(N)nc(C2CC(=O)N2CC(N)C(N)=O)nc1C(=O)NC(C(=O)NC(C)C(O)C(C)C(=O)NC(C(=O)NCCc1nc(-c2nc(C(=O)NCCNCC(C)O)cs2)cs1)C(C)O)C(OC1OC(CO)C(O)C(O)C1OC1OC(CO)C(O)C(OC(N)=O)C1O)c1cnc[nH]1` (stereo not given), the growth inhibition was 90.6% (active). `CNC(=S)/N=c1/sc([N+](=O)[O-])c(C)n1C` showed a growth inhibition of -1.95%. For `O=c1c2ccccc2ncn1Cc1ccccc1[N+](=O)[O-]`, the growth inhibition was 73.3% (active). In the case of `Cc1nn(C(=O)c2ccncc2)c(C)c1N=Nc1ccccc1[N+](=O)[O-]`, the growth inhibition is reported as -3.25%. With `CCC[CH2][Ge]([CH2]CCC)([CH2]CCC)[O]C(=O)C(OC(C)=O)c1ccccc1` (stereo not given) the growth inhibition was 71% (active). `Nc1ccc2c(c1)[nH]c(=O)c1cc(Cl)c(Cl)cc12` gave a growth inhibition of 13.1%. For `CCCCCCCCCCCCSC1=C(N)C(=O)c2ccccc2C1=O`, the growth inhibition was 32.3%. Work on `CCC(C)(C)c1ccc(OCCO)c([N+](=O)[O-])c1` yielded a growth inhibition of 25.9%. Compound `C/C(=N/O)c1cccc(C(F)(F)F)c1` has a growth inhibition of 35.6%. Compound `CCCCCCN(S(=O)(=O)c1ccc([N+](=O)[O-])cc1)S(=O)(=O)c1ccc([N+](=O)[O-])cc1` has a growth inhibition of 68.7%. For `N#CC1=C(N)OC(c2ccccc2)=C(C#N)C1c1ccccc1[N+](=O)[O-]` (stereo not given), the growth inhibition was 72.5% (active). In the case of `COC1CCCCC1C(=O)C(C#N)C1CCCCC1C1CCCCC1` (stereo not given), the growth inhibition is reported as 98.5% (active). For `COCCOC1=C(Cl)C(=O)c2c(O)ccc(O)c2C1=O`, the growth inhibition was 90.5% (active). For `NC(CSSCC(N)C(=O)Nc1ccc2ccccc2c1)C(=O)Nc1ccc2ccccc2c1` (stereo not given), the growth inhibition was 90.3% (active). Work on `CSc1c(S(C)=O)c2ccccc2n1C` (stereo not given) yielded a growth inhibition of -6.4%. In the case of `CCCCCCCCCCCCCCCCNCCCCCCCC(=O)O`, the growth inhibition is reported as 72% (active).
